Each structure is given as a SMILES string. Activity calls are given as the source filed them.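 Rule for the calls: active = compounds whose dose series gives a full or clear partial fitted curve of increased nuclear translocation; inconclusive = weak partial curve or effect only at the top dose; inactive = no dose-dependent translocation response.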
Potency is the fitted concentration of half-maximal effect.

Glucocorticoid receptor (Homo sapiens), sequence (P04150 whole entry, looked up): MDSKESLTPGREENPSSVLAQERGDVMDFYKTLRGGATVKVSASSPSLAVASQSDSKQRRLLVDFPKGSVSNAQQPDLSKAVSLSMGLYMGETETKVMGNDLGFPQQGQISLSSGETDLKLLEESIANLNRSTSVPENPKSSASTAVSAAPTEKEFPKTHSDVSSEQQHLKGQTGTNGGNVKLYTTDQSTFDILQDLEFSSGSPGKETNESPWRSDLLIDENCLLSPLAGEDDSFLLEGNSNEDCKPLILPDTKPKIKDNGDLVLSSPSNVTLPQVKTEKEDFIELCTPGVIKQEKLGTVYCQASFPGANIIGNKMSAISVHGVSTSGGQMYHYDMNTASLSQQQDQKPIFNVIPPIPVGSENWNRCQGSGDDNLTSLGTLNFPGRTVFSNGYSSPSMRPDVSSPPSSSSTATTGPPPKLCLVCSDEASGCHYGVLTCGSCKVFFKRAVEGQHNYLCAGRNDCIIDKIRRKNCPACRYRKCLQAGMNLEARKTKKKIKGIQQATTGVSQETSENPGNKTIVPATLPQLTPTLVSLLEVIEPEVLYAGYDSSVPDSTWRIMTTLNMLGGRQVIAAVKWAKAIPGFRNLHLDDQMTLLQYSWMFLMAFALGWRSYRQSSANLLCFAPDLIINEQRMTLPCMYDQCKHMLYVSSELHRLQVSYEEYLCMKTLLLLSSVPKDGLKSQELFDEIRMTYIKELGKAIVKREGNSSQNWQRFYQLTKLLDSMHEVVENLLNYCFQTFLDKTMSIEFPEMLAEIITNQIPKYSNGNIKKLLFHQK

This experiment addresses Glucocorticoid receptor (Homo sapiens) (UniProt P04150). As to the kind of experiment: GR-GFP Redistribution (AID 450). To be noted: U2OS GR-GFP nuclear translocation, laser cytometry, 2 h; series mostly up to 20.6 µM.
For the compound `Cc1cccc(-n2ncc3c(NCCN4CCOCC4)ncnc32)c1`, the Potency is > 20.6 µM (inactive).
Take `CCN(CC)CCN1C(=O)C(=O)/C(=C(/O)c2ccc(OC(C)C)cc2)C1c1ccncc1` (stereo not given): the Potency was > 20.6 µM (inactive).
For the compound `Cc1cc(C)n(-c2nnc(C)n2/N=C/c2ccco2)n1`, the Potency was > 20.6 µM (inactive).
With `CCn1c(SCC(=O)NC2CCCCC2C)nnc1-c1ccc(OC)cc1` (stereo not given), the Potency was > 20.6 µM (inactive).
`CCOP(=O)(c1ccccc1)c1nc(-c2ccc(F)cc2)oc1N1CCCCC1` (stereo not given): the Potency is > 20.6 µM (inactive).
As to `Cc1nc2c(o1)CCc1ccccc1C2O` (stereo not given), the Potency was > 20.6 µM (inactive).
On to `CC1N(O)C(c2ccc(Cl)cc2Cl)N(O)C1(C)C` (stereo not given), for which the Potency is > 20.6 µM (inactive).
On to `COc1ccc(C2/C(=C(/O)c3cnn(-c4ccccc4)c3C)C(=O)C(=O)N2CCN(C)C)cc1OC` (stereo not given), for which the Potency is > 20.6 µM (inactive).
As to `COc1ccc(OC)c(C2/C(=C(/O)c3cnn(-c4ccccc4)c3C)C(=O)C(=O)N2CCN(C)C)c1` (stereo not given), the Potency was > 20.6 µM (inactive).
Consider `CSc1nc(C)cc(OCCNS(=O)(=O)c2cc(C)ccc2C)n1`, for which the Potency is > 20.6 µM (inactive).
On to `CN1CCN(CCCCOc2ccc(F)cc2)CC1`, for which the Potency is > 20.6 µM (inactive).
Next, `COc1cccc(N2CCN(C3CC(=O)N(c4cccc(Cl)c4)C3=O)CC2)c1` (stereo not given): > 20.6 µM (inactive); `C=CCOc1nc2c(c(=O)n(Cc3ccc(Cl)c(Cl)c3)c(=O)n2C)n1C`: > 20.6 µM (inactive).
For the compound `COC(=O)CNC(=O)c1c(C)cc(=O)oc1C`, the Potency is > 20.6 µM (inactive).
The value for `COc1ccc(-c2onc(C)c2-c2ccccc2)c(O)c1` was > 20.6 µM (inactive); that for `Cc1nnc(N2CCOCC2)c2ccccc12` was > 20.6 µM (inactive).
`CCOc1cccc(C2C(C#N)=C(N)Oc3cc(C)oc(=O)c32)c1OCC` (stereo not given): the Potency is > 20.6 µM (inactive).
With `O=C1C2ON(c3ccccc3)C(c3ccncc3)C2C(=O)N1c1ccccc1` (stereo not given), the Potency is > 20.6 µM (inactive).
On to `COc1ccccc1-c1nnc2sc(COc3ccccc3)nn12`, for which the Potency is > 20.6 µM (inactive).
Turning to `CCCCOC(=O)c1ccc(NC(=O)CSc2nncn2C)cc1`, the Potency was > 20.6 µM (inactive).
With `O=C(Nc1ncn[nH]1)c1c(Cl)ccc(Cl)c1Cl`, the Potency is > 20.6 µM (inactive).
Consider `Cn1c(Cn2cnc3ccccc32)nc2ccccc21`, for which the Potency was > 20.6 µM (inactive).
Regarding `Nc1nnnn1N=C1CCCCC1`, the Potency is > 20.6 µM (inactive).
For `Cc1cc2c(c(=O)n1Cc1cccnc1)C(c1ccccc1)C(C#N)=C(N)O2` (stereo not given), the Potency is > 20.6 µM (inactive).
As to `Cc1ccc2cc(CN(C(=O)c3ccco3)c3ccccc3)c(=O)[nH]c2c1`, the Potency is > 20.6 µM (inactive).
Turning to `COc1ccccc1-n1c(=O)c2c3c(sc2n2c(SC)nnc12)CCC3`, the Potency is > 20.6 µM (inactive).
With `CC(=O)OCC(=O)[C@H]1CC[C@H]2[C@@H]3CC=C4C[C@@H](O)CC[C@]4(C)[C@H]3CC[C@]12C`, the Potency is > 20.6 µM (inactive).
For `COc1cccc(N2CCN(c3ncnc4c3[nH]c3ccc(F)cc34)CC2C)c1` (stereo not given), the Potency was > 20.6 µM (inactive).
For `CC(C)Oc1ccc(Cc2c(O)nc(NCCCN(C)C)[nH]c2=O)cc1`, the Potency is > 20.6 µM (inactive).
On to `O=C1NC2c3ccccc3C(=O)N2c2c1cnn2-c1ccccc1` (stereo not given), for which the Potency is > 20.6 µM (inactive).
On to `CC(=O)C1=C(O)C(=O)N(c2cccc(C(=O)O)c2)C1c1ccc(F)cc1` (stereo not given), for which the Potency is > 20.6 µM (inactive).
With `O=C1CCc2nc3ccccc3c(=O)n2N1`, the Potency is > 20.6 µM (inactive).
With `CN1C(=O)NC(c2ccccc2)C2=C1CN(Cc1ccccc1)C2=O` (stereo not given), the Potency is > 20.6 µM (inactive).
As for `CC1(C)Cc2c(C#N)c(SCc3nc4ccccc4[nH]3)nc(N3CCOCC3)c2CO1`, the Potency is > 20.6 µM (inactive).
With `CCC(=O)Nc1nc2ccccc2n1CCN(C)C`, the Potency is > 20.6 µM (inactive).
For `CCC(NC(=O)Nc1nccs1)(C(F)(F)F)C(F)(F)F`, the Potency was > 20.6 µM (inactive).
For `CN(C1CCS(=O)(=O)C1)S(=O)(=O)c1cccc2nsnc12` (stereo not given), the Potency is > 20.6 µM (inactive).
The value for `CCOCCn1c(SC)nc2c1c(=O)[nH]c(=O)n2C` was > 20.6 µM (inactive); that for `O=C(C1CC1(c1ccccc1)c1ccccc1)N1CCOCC1` (stereo not given) was > 20.6 µM (inactive).
Next, `CCOC(=O)CSc1nc(N2CCOCC2)c2c(c1C#N)CC(C)(C)N(C)C2`: > 20.6 µM (inactive).
